Screening results deposited in PubChem BioAssay by several laboratories.
KLK7 zymogen act: proKLK7 zymogen activators, primary screen, biochemical, fluorescence intensity; Kallikrein-7 (Homo sapiens), P49862; purified proKLK7, EDANS-DABCYL substrate fluorescence; 100% is mature enzyme control, 0% vehicle; activation, % at 7 µM; 0.9% of 370,000 active;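 active means activation above the mean of all tested compounds plus 3 SD, computed per campaign excluding outliers beyond control limits, cut at about 13% in these data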
Target sequence (P49862 whole entry, looked up): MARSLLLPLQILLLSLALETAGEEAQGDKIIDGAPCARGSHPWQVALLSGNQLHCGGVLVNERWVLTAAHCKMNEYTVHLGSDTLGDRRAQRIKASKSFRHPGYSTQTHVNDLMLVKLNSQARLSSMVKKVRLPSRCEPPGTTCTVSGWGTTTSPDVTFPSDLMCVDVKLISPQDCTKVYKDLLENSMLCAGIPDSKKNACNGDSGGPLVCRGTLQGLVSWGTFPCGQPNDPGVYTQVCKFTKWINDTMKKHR
FGF22 binding: binders of human FGF22 protein, primary screen, FGF22 synaptogenesis inhibitor project, biophysical, thermal shift, single point. Fibroblast growth factor 22 (Homo sapiens), Q9HCT0. recombinant FGF22 thermal shift, SYPRO orange fluorescence; percent of sucrose octasulfate shift, DMSO zero. activity (Tm shift, normalised), % at 9.99 µM. 1.5% of 340,000 active;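 active means mean Tm shift, scaled 0 neutral to 100 positive control, at about 1.3% or above, every replicate too, limit read from the data; inconclusive means no clear call, values can overlap the other calls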
Target sequence (Q9HCT0 whole entry, looked up): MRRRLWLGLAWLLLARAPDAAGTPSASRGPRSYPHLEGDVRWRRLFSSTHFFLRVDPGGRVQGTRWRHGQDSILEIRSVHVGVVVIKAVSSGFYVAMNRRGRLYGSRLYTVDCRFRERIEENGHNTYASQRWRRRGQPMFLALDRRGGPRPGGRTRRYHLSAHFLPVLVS
Ecoli rRNA inh: reduced GFP signal of wild-type E. coli, primary screen, bacterial rRNA inhibitor project, GFP/RFP fluorescence, OD600, single point; GFP signal change (wild-type ribosome), % (no concentration beside the values); AID 720706, 2013; 1.6% of 350,000 active; E. coli WT GFP vs humanized-ribosome RFP mutants, 24 h; hits give low values; DMSO median 0, no signal -100;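 active means significant combined selectivity score with lowered wild-type GFP, culture density cut under 30%, mutant RFP and density less affected; inactive means any of these conditions unmet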
ADAM17 inh: ADAM17 inhibitors, primary screen, biochemical, QFRET; recombinant ADAM17, EDANS/DABCYL FRET peptide cleavage; inhibition, % at 6.95 µM; 0.83% of 370,000 active;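 active means inhibition above the mean of compounds lying between control limits plus 3 SD, set per campaign, cut at about 8.5% in these data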;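 further: 0% = DMSO-only wells as the low control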
ADAM10 inh: human ADAM10 inhibitors, primary screen, biochemical, QFRET, HTS; inhibition, % at 7 µM; recombinant ADAM10, EDANS/DABCYL FRET peptide cleavage, 3 h; 0.62% of 370,000 active;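 active means inhibition above a per-campaign cutoff equal to the mean of compounds falling between control-based bounds plus 3 SD, cut at about 20% in these data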;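 further: 0% = DMSO wells while the 100% control is not disclosed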
HepG2 cytotox: cytotoxicity in HepG2 cells, dose response, cytotoxicity control, cell-based, CellTiter-Glo luminescence, cherry-pick, set 4; shares compounds with Ecoli rRNA inh; HepG2 viability, ATP luminescence, 72 h; activity change, negative = cytotoxicity, unspecified at 26 µM; 30 tested, under 10 active; AID 743480, 2014;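 active means compounds whose fitted half-maximal signal-loss concentration is at most twice their highest valid dose; inconclusive means flat curve with 30 to 70% signal loss, or poor fit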
AID977621: growth inhibition of wild-type GFP E. coli, dose response, H69 mutant RFP, cherry-pick; AID 977621, 2014; 1,900 tested, under 10 active; E. coli wild-type GFP strain growth, fluorescence, 24 h; shares compounds with Ecoli rRNA inh; activity change, negative = inhibition at 50 µM;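 active means Wild-type ribosome reporter drop at least double the humanized mutant ribosome reporter drop, growth loss under a set limit; inconclusive means no clear call, values can overlap the other calls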;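 further: wild-type GFP and H69 mutant RFP strains grown together 50/50 in each well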
AID977628: E. coli growth inhibition, wild-type GFP versus h24 humanized RFP strain, dose response, h24 mutant RFP vs wild-type GFP, cherry-pick. activity change, negative = inhibition at 50 µM. shares compounds with Ecoli rRNA inh. AID 977628, 2014. 1,900 tested, under 10 active. E. coli WT GFP strain growth, fluorescence, 24 h;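 active means compound lowering the normal-ribosome reporter at least twice as much as the humanized-ribosome reporter, growth loss under a set limit; inconclusive means no clear call, values can overlap the other calls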;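 further: wild-type GFP and h24 humanized RFP strains co-cultured 1 to 1 per well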
* = called active by the depositor; ? = inconclusive; / = no result given; ! = a repeat was not active. Hits are enriched below; roughly 3.8% of the tested compounds scored in any of these assays.

SMILES | KLK7 zymogen act | FGF22 binding | Ecoli rRNA inh | ADAM17 inh | ADAM10 inh | AID977621 | AID977628 | others
Cc1ccc(NC(=O)CN(C)S(=O)(=O)c2cccc3cccnc23)cc1F | 0 | 0 | -28* | -3 | -7 | -7.4 | /
CN(C)Cc1cn(CC[C@H]2CC[C@@H](NS(=O)(=O)c3ccccc3)[C@@H](CO)O2)nn1 | / | 0 | -2 | / | / | / | /
Cc1ccc(-c2ccc3c(c2)O[C@@H](CN(C)Cc2cccc(C(=O)O)c2)[C@H](C)CN([C@@H](C)CO)S3(=O)=O)cc1 | / | 0 | -18* | / | / | / | ?
CS(=O)(=O)c1ccc(C(=O)Nc2nc(-c3ccco3)c(-c3ccco3)s2)cc1 | 0 | 0 | -19* | 1 | 8 | -11 | ?
C[C@@H]1CN([C@@H](C)CO)C(=O)c2cc(NC(=O)Nc3ccc4c(c3)OCO4)ccc2O[C@@H]1CN(C)Cc1ccc(Cl)c(Cl)c1 | / | 0 | -6 | / | / | / | /
COc1ccccc1NC(=O)C1=C(C)Nc2nc(-c3cccs3)nn2C1c1cccc(O)c1 (centres undefined) | 0 | / | / | 3 | 4 | / | /
CC(=O)Cc1cc(O)c2ccccc2c1OC(=O)c1ccc(Br)cc1 | 0 | 0 | -14* | -1 | 6 | 6.9 | 0.52
C[C@H](O)C#Cc1ccc2c(c1)O[C@H](CN(C)C(=O)c1ccccc1)[C@H](C)CN([C@@H](C)CO)S2(=O)=O | / | 0 | 5 | / | / | / | /
COc1ccccc1NC(=O)Nc1ccc2c(c1)C(=O)N(C)C[C@H](OC)[C@H](C)CN[C@H](C)CO2 | / | 0 | 0 | / | / | / | /
CCOC(=O)C1CCCCN1Cc1ccc(F)cc1 (centres undefined) | 0 | 0 | 7 | -4 | 0 | / | /
CC(C)OC(=O)N(C)C[C@@H]1OCc2cn(nn2)CCCC(=O)N([C@H](C)CO)C[C@@H]1C | / | 0 | 1 | / | / | / | /
CN(Cc1ccc(Cl)s1)C(=O)CNC(=O)CNC(=O)c1ccc(Cl)cc1Cl | 0 | 0 | -27* | -2 | -3 | / | -5.2
COc1ccc(-c2ccc3ccccc3n2)cc1OC | 8 | 0 | -34* | -101 | -230 | / | ?
CC(=O)N(C)C[C@H]1Oc2ccc(N)cc2C(=O)N(C)C[C@@H]1C | / | / | 0 | / | / | / | /
CC(C)OCCCNC(=O)c1ccc(CS(=O)(=O)c2cccc(C(F)(F)F)c2)o1 | 0 | 0 | -19* | 0 | 0 | -13 | ?
CC(C)(C)NC(=O)C(c1ccncc1)N(Cc1ccc(F)cc1)C(=O)c1ccc(-c2ccccc2)[nH]1 (centres undefined) | -1 | 0 | -21* | 7 | 1 | 10 | 1.3
c1ccc(Cc2nc3ccccc3s2)cc1 | 0 | 0 | -18* | -6 | -25 | / | -12
C[C@@H]1CN([C@@H](C)CO)C(=O)Cc2cc(NC(=O)Cc3ccccc3)ccc2O[C@H]1CN(C)Cc1ccccc1 | / | 1 | -2 | / | / | / | /
CC(C)CC#Cc1ccc2c(c1)O[C@@H](CN(C)S(=O)(=O)c1cccc(F)c1)[C@H](C)CN([C@H](C)CO)S2(=O)=O | / | 0 | -2 | / | / | / | /
COc1ccc(C[C@@H]2CCc3cnnn3COC[C@@H](Cc3ccccc3)NC2=O)cc1 | / | 0 | 1 | / | / | / | /
CCC1(CC)NC(=O)N(CC(=O)N2N=C(c3ccc(Cl)cc3)CC2c2ccco2)C1=O (centres undefined) | 1 | 0 | -25* | 0 | 2 | 4.1 | ?
O=[N+]([O-])c1ccc(Cc2ccc([N+](=O)[O-])cc2)cc1 | 0 | 0 | 2 | -3 | -16 | / | /
Cc1ccc(C#CC[N+](C)(C)CC#Cc2ccccc2)cc1 | 0 | 0 | -54* | -4 | -6 | / | ?
CCCN(C)C[C@@H]1OCCCC[C@@H](C)Oc2ccc(NC(=O)CCC(F)(F)F)cc2C(=O)N([C@@H](C)CO)C[C@@H]1C | / | 0 | 1 | / | / | / | /
C[C@@H]1CCCCO[C@H](CN(C)C(=O)CCCN(C)C)[C@@H](C)CN([C@@H](C)CO)C(=O)c2cc(NC(=O)Nc3cccc4ccccc34)ccc2O1 | / | 0 | -39* | / | / | -8.1 | ?
SMILES | KLK7 zymogen act | FGF22 binding | Ecoli rRNA inh | ADAM17 inh | ADAM10 inh | AID977621 | AID977628 | others
CCCc1nc2cc(C)c(Br)c(C)n2c1CC1CCCCC1 | 0 | 1 | -20* | -1 | -2 | / | -7.4
COc1ccc(OC)c(NC(=O)COC(=O)C2CCN(C(=O)c3ccc(Cl)cc3)CC2)c1 | 0 | 0 | -27* | 1 | 1 | -7.7 | /
O=C(C[C@@H]1C=C[C@@H](NS(=O)(=O)c2ccccc2)[C@H](CO)O1)NCc1ccccc1F | / | 0 | -1 | / | / | / | /
COC(=O)c1nc(-c2ccc(C)cc2)[nH]c1C(C)(C)C | -1 | 0 | -21* | 0 | -21 | -13 | -14
O=C(Nc1cccc(Cl)c1)N1C[C@H]2[C@@H](c3ccccc31)[C@H](CO)N2CC1CCOCC1 | / | 0 | -16 | / | / | / | /
COc1cccc(C#Cc2cnc3c(c2)C(=O)N([C@H](C)CO)C[C@H](C)[C@@H](CN(C)C)O3)c1 | / | -1 | 5 | / | / | / | /
C[C@@H]1CCCCO[C@@H](CN(C)C(=O)CCCN(C)C)[C@H](C)CN([C@H](C)CO)C(=O)c2cc(NC(=O)Nc3cccc4ccccc34)ccc2O1 | / | -1 | 0 | / | / | -5.5 | ?
O=C(c1ccc(-n2cccn2)cc1)N1CCc2ccccc2C1 | 0 | 0 | -27* | 1 | 0 | -5.9 | ?
O=C(CC1CC1)N1CC(=O)N2[C@H](CO)[C@@H](c3ccc(/C=C/c4ccccc4)cc3)[C@H]2C1 | / | / | 0 | / | / | / | /
CO[C@@H]1CN(C)C(=O)c2ccc(NS(=O)(=O)c3ccc(Cl)cc3)cc2OC[C@H](C)NC[C@@H]1C | / | 0 | 1 | / | / | / | /
O=C(NCc1nc2ccccc2[nH]1)c1ccc(S(=O)(=O)N2CCCC2)cc1 | 0 | 0 | -29* | -5 | -10 | -19 | /
COC(=O)c1c(NC(=O)CCC(=O)O)sc(Cc2ccccc2)c1C | 0 | 0 | -38* | -4 | -1 | / | / | HepG2 cytotox=13
Cc1ccccc1/C=N/Nc1ccnc2cc(Cl)ccc12 | 0 | 0 | 1 | -1 | -2 | / | /
